D1 ag: Allosteric Agonists of the Human D1 Dopamine Receptor: qHTS. HEK293 T-REx D1 cells, calcium flux, agonist mode. activation, % at 2 µM. actives 1% (n = 360,000). AID 504660, 2011
Target sequence (P21728 whole entry, looked up): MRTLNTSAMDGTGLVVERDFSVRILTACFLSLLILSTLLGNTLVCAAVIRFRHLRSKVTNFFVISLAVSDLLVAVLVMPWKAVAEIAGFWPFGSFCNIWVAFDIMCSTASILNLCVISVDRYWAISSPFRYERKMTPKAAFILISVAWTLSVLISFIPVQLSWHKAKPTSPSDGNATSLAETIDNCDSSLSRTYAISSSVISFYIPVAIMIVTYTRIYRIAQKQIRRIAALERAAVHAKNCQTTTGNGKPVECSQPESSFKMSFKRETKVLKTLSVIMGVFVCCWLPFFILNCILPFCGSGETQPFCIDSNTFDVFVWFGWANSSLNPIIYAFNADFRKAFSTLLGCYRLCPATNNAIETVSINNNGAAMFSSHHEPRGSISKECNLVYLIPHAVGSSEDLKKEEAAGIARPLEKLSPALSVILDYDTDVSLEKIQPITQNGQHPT
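Agonism was scored from calcium flux recorded over 180 s (1 read/s) after pintool compound addition, following a 10-cycle baseline. Cells were inducible force-coupled HEK293 TREx D1, plated overnight at 30 C and loaded with no-wash calcium dye.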
D1 PAM: Potentiators of Human D1 Dopamine Receptor: qHTS. HEK293 TREx D1 cells, calcium flux, dopamine EC20 potentiation. potentiation, % at 10 µM. actives 0.036% (n = 360,000). AID 504651, 2011; in the data active = potentiation above about 30%
TRHR agonist: qHTS for Small Molecule Agonists and Allosteric Enhancers of Human TRH Receptor: Primary Screen for Agonists; activation, % at 2 µM; TRHR cells, calcium flux fluo-8, FDSS agonist mode; actives 0.18% (n = 360,000); AID 493084, 2011; Thyrotropin-releasing hormone receptor (Homo sapiens), P34981
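Agonist-mode FDSS calcium read (Ex 480/Em 530, 1 s cycles) in 1536-well TRHR cells with fluo-8 dye, after 10-cycle baseline and 23 nL compound addition; TRH at EC20 (10 nM final) added afterwards for the enhancer phase.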
TRHR PAM: qHTS for Small Molecule Agonists and Allosteric Enhancers of Human TRH Receptor: Primary Screen for Enhancers. actives 0.66% (n = 360,000). TRHR cells, fluo-8 calcium fluorescence, EC20 TRH enhancement. enhancement, % at 2 µM. Thyrotropin-releasing hormone receptor (Homo sapiens), P34981; in the data active = enhancement above about 30%
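Enhancer read-out: after compound pinning and an initial kinetic agonist-mode read, an EC20 of TRH (10 nM final) was injected and fluo-8 calcium signal (Ex 480/Em 530) followed at 1 s/cycle for 100 cycles in TRHR-expressing cells.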
D1 antagonist: Antagonist of Human D 1 Dopamine Receptor: qHTS; D(1A) dopamine receptor (Homo sapiens), P21728; HEK293 TREx D1 cells, calcium flux, dopamine EC80; stronger effect = lower value; activity change, negative = inhibition, % at 10 µM; actives 3.2% (n = 360,000); in the data active = activity change below about -30%
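Antagonism measured as reduced calcium response to an EC80 dopamine addition following 180 s compound pre-read; cells were inducible HEK293 Trex D1 plated overnight at 30 C, read kinetically at 1 cycle/sec.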
Hits are given with their value; . = inactive; / = no result given. Compounds with a hit are over-represented: about 4.6% of the library has one in this group of screens. Cut-off read from the data, not from the text of the source, unless noted: active = activation above about 30%; inactive = the rest.

SMILES	D1 ag	D1 PAM	TRHR agonist	TRHR PAM	D1 antagonist
O=C(CCC(=O)Nc1ccccc1)N/N=C/c1ccncc1	.	.	.	.	.
Cc1cccc(-c2nc3c4ccccc4n(CC(=O)Nc4cccc(F)c4)c(=O)n3n2)c1	.	.	.	.	/
Cc1cc(C)n(-c2nc3ccccc3nc2N2CCN(C(=O)c3ccc(Cl)cc3)CC2)n1	.	.	.	30	.
CCCC(=O)c1ccc(N2CCN(C(=O)c3cccs3)CC2)c(F)c1	.	.	.	.	.
COc1ccc(N2CCN(C(=O)NCc3noc4ccccc34)CC2)cc1	.	.	.	.	.
COC(=O)N/N=C/c1cc(N=Nc2ccccc2)ccc1O	.	.	.	.	-34
CCCc1cc(NCCCCO)n2c(nc3ccccc32)c1C#N	.	.	.	.	-36
Cn1cc(-c2cc3n(n2)CCC(=O)N3CCCC(=O)Nc2ccccc2Cl)c2ccccc21	.	.	.	.	.
CC(C)C(=O)Nc1ccc(NC(=S)NC(=O)c2ccccc2F)cc1	.	.	.	.	.
CCOC(=O)c1cc2c(=O)n3ccccc3nc2n(Cc2ccco2)c1=NC(=O)c1cc(C)cc(C)c1	.	.	.	.	.
COc1ccc(-c2nc(SCC(=O)NCC3CCCO3)c(-c3ccc(Cl)cc3)[nH]2)cc1 (stereo unspecified)	.	.	.	.	.
CCO[C@H]1OC(C(=O)NCc2ccccc2)=C[C@@H](C2CC2)[C@@H]1CCCO	.	.	.	.	-44
Cn1ccc2c(OCC(=O)NCc3ccccc3Cl)cccc2c1=O	.	.	.	.	/
CC1CCN(CCOCCOc2ccccc2Br)CC1	.	.	.	.	-48
CCOc1ccccc1C(=O)NCC(=O)N1CCN(Cc2ccc3c(c2)OCO3)CC1	.	.	.	33.3	.
O=C1c2cc(F)ccc2OC2(CCNCC2)C12CC(c1ccccc1)=NO2 (stereo unspecified)	43	.	.	.	.
CCN1CCN(CCCOc2ccc(Cl)cc2Br)CC1	59	.	.	.	.
COc1ccc(NC(=O)c2cccc(N3C(=O)C4CC=C(C)CC4C3=O)c2)c(OC)c1 (stereo unspecified)	.	.	.	.	-51.1
COc1cc(OC)cc(-c2nc3nc(C)c(CCC(=O)Nc4cc(C)cc(C)c4)c(C)n3n2)c1	.	.	.	.	.
O=C(Nc1ccc(S(=O)(=O)N2CCOCC2)cc1)c1ccc(S(=O)(=O)N2CCOCC2)cc1	.	.	.	.	.
Cc1oc2c(c1C(=O)c1ccccc1)C(=O)C(=O)c1ccccc1-2	.	.	.	.	.
Cc1cc(NC(=O)c2ccc(F)cc2)n(C)n1	.	.	.	.	.
Fc1ccc(-c2cc(C(F)(F)F)nc(NCC3CCCO3)n2)cc1 (stereo unspecified)	32.2	.	.	.	.
Cc1ccc(CN(Cc2ccco2)C(=S)NCC(=O)NC2CC2)cc1	.	.	.	.	-31
CC1CCCN(CCOCCOc2ccc(Br)cc2Cl)C1 (stereo unspecified)	.	.	.	.	-32
SMILES	D1 ag	D1 PAM	TRHR agonist	TRHR PAM	D1 antagonist
O=C(O)CN1C(=O)/C(=C\c2cn(CC(=O)N3CCOCC3)c3ccccc23)SC1=S	31.7	.	.	.	.
CCCOC(=O)CSc1nc(N)c(C#N)c(CC)c1C#N	.	.	.	.	-40
O=C(NNC(=O)c1ccccc1C(F)(F)F)c1csc(N2CCOCC2)n1	.	.	.	.	-51
Cc1cccc(C)c1N/C=C/c1onc(C)c1[N+](=O)[O-]	.	.	.	.	.
COc1ccccc1CN1CCCC(N2CCN(c3ccccc3OC)CC2)C1 (stereo unspecified)	.	.	.	.	-50.5
Cc1c(NC(=O)CSc2nnnn2-c2ccc(F)cc2)c(=O)n(-c2ccccc2)n1C	.	.	.	.	.
CCCSc1nc2sc3c(c2c(=O)n1-c1ccccc1)CCC(C)C3 (stereo unspecified)	.	.	.	.	.
Cc1cc(C)cc(NC(=O)CN2C(=O)c3ccccc3Sc3ccc(C(=O)N4CCCC4)cc32)c1	.	.	.	32.7	.
COc1ccccc1/C=N/OCc1ccc(C#N)cc1	.	.	.	.	.
Cc1ccc(-c2cc(C(=O)N(Cc3ccccc3)Cc3ccco3)no2)cc1F	.	.	.	.	.
Cc1cc(Cl)ccc1Oc1ncnc2oc(-c3ccccc3)cc12	.	.	.	.	.
Cn1cccc1/C=N/n1c(-c2ccco2)n[nH]c1=S	.	.	.	.	.
CCN(CC)CCCNC(=O)c1ccc2nc(N3CCCCC3)sc2c1	.	.	.	.	.
Cc1ccc(C(=O)OCC(=O)Nc2cc(S(=O)(=O)N3CCOCC3)ccc2C)cc1	.	.	.	.	.
CC1CCC(NC(=O)c2ccc3c(c2)N(Cc2cccc(F)c2)C(=O)c2ccccc2S3)CC1 (stereo unspecified)	.	.	.	.	.
O=C(Cn1cnc2nc3c(cc2c1=O)CCCC3)N1CCN(c2ccccc2)CC1	.	.	.	32	.
CCOC(=O)Cn1c(=O)n(CC(=O)OCC)c2ccccc21	.	.	.	.	.
Cc1nc(-c2ccccc2)sc1-c1ccc(SCC(=O)Nc2ccccc2)nn1	.	.	.	.	.
COc1ccc(/C(C)=N/N=C2/NC(=O)CC(C(=O)O)S2)cc1 (stereo unspecified)	.	.	.	.	.
Cc1sc2ncnc(N/N=C/c3cccc(O)c3)c2c1C	.	.	.	.	.
CCCCS(=O)(=O)c1oc(-c2cccs2)nc1S(=O)(=O)c1ccc(F)cc1	81.1	.	.	.	.
COc1ccc(NC(=O)CSc2nc3c([nH]c4ccccc43)c(=O)n2-c2ccccc2)c(OC)c1	.	.	.	.	.
CCCCC12CN3CC(C)(CN(C1)C3c1c[nH]c3ccccc13)C2=O (stereo unspecified)	.	.	.	.	.
CN(C)CCCN(C(=O)c1ccc([N+](=O)[O-])o1)c1nc2cc3c(cc2s1)OCO3	.	.	.	.	-47.0
CCn1c(/C=C/c2ccccc2[N+](=O)[O-])nc2ccccc2c1=O	.	.	.	40.1	.
Cc1ccc(-c2c(C#N)c(N)nc3c2CCCCC3)o1	.	.	.	.	-48
O=C(CCNC(=O)Cn1ccc2ccccc2c1=O)NCCCN1CCN(c2ccc(F)cc2)CC1	.	.	.	.	-51
COc1ccc(CNc2ncnc3c2[nH]c2cc(OC)c(OC)cc23)cc1	.	.	.	.	.

Screens deposited in PubChem BioAssay by National Center for Advancing Translational Sciences (NCATS).
